Assay outcomes: PubChem BioAssay, National Center for Advancing Translational Sciences (NCATS)
Only some compounds are listed: those with a hit (about 11% of all), similar ones and a draw of the others.
Luciferase inh: blocks purified firefly luciferase enzyme activity. P08659. purified P. pyralis luciferase, luminescence, biochemical. Potency, µM (top dose mostly 115 µM), hits mostly inhibitors. actives 2.5% (n = 76,000). AID 1347043; further: nearly all actives have a fitted effect of over 65% in size
Target sequence (P08659 whole entry, looked up): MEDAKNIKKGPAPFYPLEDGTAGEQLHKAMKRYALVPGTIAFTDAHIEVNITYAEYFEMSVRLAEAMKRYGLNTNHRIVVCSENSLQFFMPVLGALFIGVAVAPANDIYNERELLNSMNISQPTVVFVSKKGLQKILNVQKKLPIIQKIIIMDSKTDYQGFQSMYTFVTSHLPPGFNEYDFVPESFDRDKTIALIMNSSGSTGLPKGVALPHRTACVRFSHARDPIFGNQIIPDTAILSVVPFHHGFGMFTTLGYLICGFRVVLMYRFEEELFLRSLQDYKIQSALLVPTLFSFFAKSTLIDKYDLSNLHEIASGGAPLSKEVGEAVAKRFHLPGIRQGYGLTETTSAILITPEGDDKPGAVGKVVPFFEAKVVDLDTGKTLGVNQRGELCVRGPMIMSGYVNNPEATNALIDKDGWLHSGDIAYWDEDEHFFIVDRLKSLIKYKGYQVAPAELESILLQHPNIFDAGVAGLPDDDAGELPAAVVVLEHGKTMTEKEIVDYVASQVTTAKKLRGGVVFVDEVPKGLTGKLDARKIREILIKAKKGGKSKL
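Inhibitors were tested against purified firefly luciferase in a biochemical, low-substrate format (both substrates at 10uM) and luminescence measured with a CCD imager.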
NPR1 antag: blocks ANP-stimulated signaling of human Npr1 receptor; P16066; HEK293 hNpr1 GloSensor cGMP, ANP-stimulated luminescence; Potency, µM (titrated, usually from 46.3 µM), without a hit: top-dose activity change, negative = inhibition, most hits filed as inhibitors; actives 1.6% (n = 76,000); AID 1347048; calls by dose curve; further: nearly all actives have a fitted effect of over 60% in size
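HEK293 cells stably expressing human Npr1 and cGMP GloSensor pGS-40F, loaded 2 h with 2% GloSensor reagent, given compound 30 min at room temperature. Luminescence read before and 20 min after 0.1 nM hNppA.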
3T3 cytotox: kills NIH 3T3 cells; NIH 3T3 viability, CellTiter-Glo ATP luminescence, 48-72 h; Potency, µM (doses to about 96.7 µM), for the others: at the highest dose activity change, negative = cytotoxicity, most hits filed as inhibitors; actives 4.3% (n = 94,000); AID 1345082; further: nearly all actives have a fitted effect of over 55% in size
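Luminescent ATP readout (CellTiter-Glo, 10 min RT) after 48 or 72 hr compound exposure of NIH 3T3 cells seeded at 400 cells/well in 1536-well format; quantitative HTS.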
HEK293 tox: cytotoxic compounds in HEK 293 cells. HEK 293 viability, ATP luminescence (CellTiter-Glo), 48-72 h. Potency, µM (series often up to 115 µM), inactives show top-dose activity change, negative = cytotoxicity, most hits filed as inhibitors. actives 6.6% (n = 94,000). AID 1345083; further: nearly all actives have a fitted effect of over 60% in size
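Pintool-delivered compounds were incubated with HEK 293 cells (250 cells/well) at 37 degree Celsius for 48 or 72 hr. ATP-dependent luminescence (CellTiter-Glo) then reported remaining viable cells.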
Numbers without * were called inactive; i = inactive; ? = inconclusive; · = no result shown; [ ] = dose if it differs, or a comment. Unless noted, the call rests on the fitted dose curve; in most records, active means well fitted curve in the direction sought with a large enough effect; inconclusive means small, poorly fitted or top-dose-only effect, or another doubt; inactive means no such curve, though single readings can be large; an effect the other way counts as inactive or inconclusive. On the % scale 0 is the no-effect control and ±100 the full control effect; potency means the concentration at half of the fitted maximal effect.

SMILES | Luciferase inh | NPR1 antag | 3T3 cytotox | HEK293 tox
O=C(c1ccccc1F)N1CCCC(C(=O)N2CCC(c3nc4ccncc4[nH]3)C2)C1 (stereo not given) | · | · | 3% | i
CC1(c2cccnc2)N(CC2CC2)C(=O)OC12CCN(C(=O)c1ccc(Oc3ccccc3)cc1)CC2 (stereo not given) | i | -13% | ? | ?
Cc1cc(C)cc(-c2ccc(CN3CCCC(NC(=O)NC(C)C)C3)cc2)c1 (stereo not given) | · | · | -26% | -27%
COc1ccc(-c2ccnc(N[C@H]3CO[C@H]4[C@@H]3OC[C@@H]4NS(=O)(=O)c3ccc4ccccc4c3)n2)cc1 | i | ? | ? | 22µM*
Cc1ccccc1C(=O)N(C)C1CCCc2ccccc21 (stereo not given) | i | 4%[70.6 µM] | ? | 89µM*
Cc1oc(-c2ccc(OC(C)C)cc2)nc1Cn1ccn2nc3c(c2c1=O)CCCC3 | i | 2% | ? | 8.9µM*
COc1ccc(CN2CCc3nc(C(=O)NCc4cccc(F)c4)oc3CC2)cc1 | i | -29%[70.6 µM] | ? | ?
COc1ccc(Nc2cnc3ccc(-c4cccc(CO)c4)nn23)cn1 | i | -6%[70.6 µM] | ? | ?
COc1ccc([C@H]2C[C@@H](O)[C@@H](O)[C@@H]2NS(=O)(=O)c2ccc(C(F)(F)F)cc2)cc1 | i | 2%[70.6 µM] | -28%[174 µM] | 100µM*
